# Reference: ChEMBL document CHEMBL1201862, “PubChem BioAssay data set” (2004)
# Values joined by “and” are separate entries in the source; they are usually repeats but may differ in a detail not shown here. Equal values may be shown once. In all, about 400,000 compounds went through this assay and about 2,100 (0.53%) were called active. Roughly 14% stayed inconclusive and do not appear here. How the calls were made is not given here. This excerpt belongs to a sample that is enriched for actives.
# Target: Ataxin-2 (Homo sapiens) (UniProt Q99700)
# Assay: qHTS for Inhibitors of ATXN expression.
# Type: functional
# Ataxin-2 (Homo sapiens), sequence (Q99700 whole entry): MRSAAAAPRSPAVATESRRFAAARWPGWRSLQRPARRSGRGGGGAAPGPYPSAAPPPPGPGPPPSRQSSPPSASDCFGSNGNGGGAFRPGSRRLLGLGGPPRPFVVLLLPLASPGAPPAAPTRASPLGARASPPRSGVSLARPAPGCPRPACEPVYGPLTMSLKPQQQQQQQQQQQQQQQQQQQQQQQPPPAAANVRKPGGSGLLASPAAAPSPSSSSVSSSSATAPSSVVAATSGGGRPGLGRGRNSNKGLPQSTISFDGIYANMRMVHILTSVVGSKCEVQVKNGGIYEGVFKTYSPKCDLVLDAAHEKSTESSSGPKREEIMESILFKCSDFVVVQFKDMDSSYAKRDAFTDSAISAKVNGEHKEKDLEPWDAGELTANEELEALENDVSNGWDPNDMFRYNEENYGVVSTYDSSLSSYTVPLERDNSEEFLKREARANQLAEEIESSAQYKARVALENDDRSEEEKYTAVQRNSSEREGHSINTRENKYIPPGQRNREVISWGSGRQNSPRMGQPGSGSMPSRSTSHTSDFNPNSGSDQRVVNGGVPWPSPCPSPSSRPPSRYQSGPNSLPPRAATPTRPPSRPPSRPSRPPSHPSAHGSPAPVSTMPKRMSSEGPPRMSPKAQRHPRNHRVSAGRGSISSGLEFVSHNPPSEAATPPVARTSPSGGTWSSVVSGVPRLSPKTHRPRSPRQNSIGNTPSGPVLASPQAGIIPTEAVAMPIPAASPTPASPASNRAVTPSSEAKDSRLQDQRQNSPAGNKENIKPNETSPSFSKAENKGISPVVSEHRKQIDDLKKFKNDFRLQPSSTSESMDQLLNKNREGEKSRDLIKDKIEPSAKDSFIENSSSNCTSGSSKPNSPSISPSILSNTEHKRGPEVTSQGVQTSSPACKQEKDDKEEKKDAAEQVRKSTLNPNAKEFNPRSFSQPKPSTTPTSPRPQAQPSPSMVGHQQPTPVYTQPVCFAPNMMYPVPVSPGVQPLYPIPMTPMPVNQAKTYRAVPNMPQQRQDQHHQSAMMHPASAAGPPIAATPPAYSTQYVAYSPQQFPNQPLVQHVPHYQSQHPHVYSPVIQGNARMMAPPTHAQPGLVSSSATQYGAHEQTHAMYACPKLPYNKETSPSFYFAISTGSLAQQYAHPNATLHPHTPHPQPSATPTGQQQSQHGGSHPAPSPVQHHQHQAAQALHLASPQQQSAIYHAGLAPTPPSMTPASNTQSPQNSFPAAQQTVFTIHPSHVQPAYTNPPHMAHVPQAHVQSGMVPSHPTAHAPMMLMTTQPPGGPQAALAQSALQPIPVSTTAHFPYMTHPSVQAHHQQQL
row,Structure (SMILES),Potency
1,COc1ccccc1CNc1nc(NCc2ccc(C(C)C)cc2)c2sccc2n1,31.6 µM (active)
2,N=C(NOC(=O)c1ccccc1)C(Cc1ccccc1)C(=O)NOC(=O)c1ccccc1 (stereo not given),39.8 µM (active)
3,Cn1cccc1C1C=C(c2ccc(C(C)(C)C)cc2)Nc2ncnn21 (stereo not given),inactive
4,COc1cccc2c1C(=O)c1c(O)c3c(c(O)c1C2=O)C[C@](O)(C(=O)CO)C[C@H]3O[C@@H]1C[C@H](N)[C@H](O)[C@H](C)O1,0.794 µM (active)
5,CCc1cc(=O)oc2c(CN3CCN(C)CC3)c(O)ccc12,inactive
6,CN(C)c1ccccc1-c1cc(NC=O)c2ncc(-c3cccc(C(F)(F)F)c3)n2c1,inactive
7,CC[C@@H]1Cc2cc(O)ccc2C2=C1c1ccc(O)cc1C[C@H]2CC,39.8 µM (active) and 22.4 µM (active)
8,CCc1cccc2c1Sc1ccccc1CC2N1CCNCC1 (stereo not given),39.8 µM (active)
9,COC(=O)Cc1c(C)c2ccc3c(c2oc1=O)CN(Cc1ccc(C)cc1)CO3,inactive
10,CCOC(=O)c1c(NC(=O)c2ccc(S(=O)(=O)N3CCCC(C)C3)cc2)sc2c1CC(C)(C)NC2(C)C (stereo not given),inactive
11,COc1ccc2c(Cl)c(C(=O)N/N=C3\CCCC(=O)C3)sc2c1,inactive
12,CC(C)(C)N(NS(=O)(=O)c1ccc(F)cc1)c1ccccc1,inactive
13,N#C/C(=N/Nc1ccc(OC(F)(F)F)cc1)C(N)=S,10 µM (active)
14,Cc1cc(C)c(C(=O)COC(=O)C2CCN(c3ccc(C(F)(F)F)cn3)CC2)c(C)c1,inactive
15,Cc1cccn2c(=O)c(C=C(C#N)C#N)c(N3CCN(c4ccccc4)CC3)nc12,inactive
16,O=C(CCCCCn1c(=S)[nH]c2ccc(N3CCOCC3)cc2c1=O)NC1CCN(Cc2ccccc2)CC1,inactive
17,O=C(N=Nc1c(O)n(Cc2ccccc2)c2ccccc12)c1cc2ccccc2cc1O,39.8 µM (active)
18,CCCN1C(=O)c2cccc3c(N4CCCCC4)ccc(c23)C1=O,inactive
19,Nc1ccc2nn(-c3ccccc3)nc2c1,inactive
20,C=CCn1c(S)nnc1-c1oc2nc(-c3ccccc3)cc(-c3ccccc3)c2c1N,inactive
21,COc1cccc(-c2ccc3c(N)c(C(=O)Nc4cc(F)ccc4F)sc3n2)c1,inactive
22,FC(F)(F)c1nnc(-c2ccccc2)nc1Sc1ccc(Cl)cc1,35.5 µM (active)
23,C/C(CCCO)=N/Nc1ccc([N+](=O)[O-])cc1[N+](=O)[O-],inactive
24,CCOc1ccc(Cl)cc1/C=N/NC(N)=O,inactive
25,CC(=O)c1ccc(S(=O)(=O)NCCC(=O)N2CCN(c3ccccn3)CC2)cc1,inactive
